Experimental data as given in PubChem BioAssay (NCI).
This is part of a sample that, as a whole, favours compounds with a hit. Of some 79,000 tested, about 15% had one in any assay. Activity calls are given as the source filed them. No stated cut-off is given here; in the data, active means growth inhibition above about 70%; inactive means the rest.

Legend:
[1] = NCI Yeast Anticancer Drug Screen. Data for the rad52 strain (AID 147);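 further: 0% = growth of vehicle-treated control cultures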; conditions: S. cerevisiae rad52 mutant growth inhibition, stronger effect = higher value
Procedure, shortened: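 Genetically altered yeast (DNA damage repair defect) treated with compound; inhibition calculated relative to vehicle.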

[2] = NCI Yeast Anticancer Drug Screen. Data for the wt1 strain (AID 149);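 further: 0% = growth of vehicle-treated wt1 cultures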; conditions: S. cerevisiae wt1 strain (SPY 50644) growth inhibition, stronger effect = higher value
Procedure, shortened: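 Growth inhibition read against vehicle controls after compound exposure of the wt1 yeast strain.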

[3] = NCI Yeast Anticancer Drug Screen. Data for the rad50EPP+ strain (AID 151);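 further: 0% = growth of vehicle-treated control cultures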; conditions: S. cerevisiae rad50 mutant strain, stronger effect = higher value
Procedure, shortened: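 Strain rad50EPP+; compound exposure; % growth inhibition vs vehicle.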

[4] = NCI Yeast Anticancer Drug Screen. Data for the mgt1 strain (AID 153); conditions: S. cerevisiae mgt1 mutant growth inhibition, stronger effect = higher value
Procedure, shortened: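 Read-out: yeast growth inhibition vs vehicle control. Strain mgt1, drawn from a panel altered in DNA damage repair or cell cycle control.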

[5] = NCI Yeast Anticancer Drug Screen. Data for the rad50 strain (AID 155);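 further: 0% = growth of vehicle-only cultures of the same strain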; conditions: S. cerevisiae rad50 strain growth inhibition, stronger effect = higher value
Procedure, shortened: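 Readout: growth inhibition relative to vehicle-treated cultures. Compound exposure was carried out in a genetically defined yeast strain deficient in DNA damage repair.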

[6] = NCI Yeast Anticancer Drug Screen. Data for the mec2-1 strain (AID 157); conditions: S. cerevisiae mec2-1 strain, stronger effect = higher value
Procedure, shortened: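 Cells of the genetically defined mec2-1 yeast strain are incubated with test compound. Inhibition of growth is calculated against vehicle-treated controls.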

[7] = NCI Yeast Anticancer Drug Screen. Data for the rad14 strain (AID 159);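 further: 0% = growth of vehicle-treated control cultures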; conditions: S. cerevisiae rad14 strain growth inhibition, stronger effect = higher value
Procedure, shortened: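 Growth inhibition vs vehicle controls; genetically altered yeast strain (DNA damage repair defect) treated with test compounds.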

[8] = NCI Yeast Anticancer Drug Screen. Data for the sgs1 mgt1 strain (AID 161);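 further: 0% = growth of cultures given vehicle only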; conditions: S. cerevisiae sgs1 mgt1 strain, stronger effect = higher value
Procedure, shortened: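 Genetically altered yeast, compound exposure, growth inhibition relative to vehicle.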

[9] = NCI Yeast Anticancer Drug Screen. Data for the CLN2oe strain (AID 163);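 further: 0% = growth of vehicle-only control cultures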; conditions: S. cerevisiae CLN2oe strain, stronger effect = higher value
Procedure, shortened: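 Strain altered in cell-cycle control, incubated with compound; growth compared to solvent-treated controls.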

[10] = NCI Yeast Anticancer Drug Screen. Data for the cln2 rad14 strain (AID 165);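 further: 0% = growth equal to vehicle treated cultures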; conditions: S. cerevisiae cln2 rad14 strain, stronger effect = higher value
Procedure, shortened: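 The screen exposed genetically defined yeast (cln2 rad14) to test compounds and scored growth inhibition relative to vehicle-treated controls.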

[11] = NCI Yeast Anticancer Drug Screen. Data for the bub3 strain (AID 167); conditions: S. cerevisiae bub3 mutant strain, stronger effect = higher value
Procedure, shortened: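 Readout: yeast growth inhibition, expressed relative to vehicle-only wells. The test organism is a mutant strain from a panel with lesions in DNA repair or checkpoint genes.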

[12] = NCI Yeast Anticancer Drug Screen. Data for the wt2 strain (AID 169);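 further: 0% = growth of vehicle-treated yeast cultures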; conditions: S. cerevisiae wt2 strain growth inhibition, stronger effect = higher value
Procedure, shortened: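 Steps: yeast strain treated with compound; growth recorded; inhibition calculated relative to cultures given vehicle alone.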

[13] = NCI Yeast Anticancer Drug Screen. Data for the mlh1 strain (AID 171);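 further: 0% = growth of vehicle-treated control cultures of the same strain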; conditions: S. cerevisiae mlh1 strain growth inhibition, stronger effect = higher value
Procedure, shortened: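 Yeast screen: mutant strain plus compound, growth scored against vehicle control wells.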

[14] = NCI Yeast Anticancer Drug Screen. Data for the sgs1 strain (AID 173);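 further: 0% = growth of vehicle-only control cultures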; conditions: S. cerevisiae sgs1 mutant, stronger effect = higher value
Procedure, shortened: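 Inhibition of yeast growth served as the measure. The mutant strain was treated with each compound, and growth was normalised to cultures receiving vehicle alone.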

[15] = NCI Yeast Anticancer Drug Screen. Data for the mlh1 rad18 strain (AID 175); conditions: S. cerevisiae mlh1 rad18 strain growth inhibition, stronger effect = higher value
Procedure, shortened: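 Compound-treated yeast growth, normalised to vehicle controls. Strain bears defined DNA repair mutations.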

[16] = NCI Yeast Anticancer Drug Screen. Data for the rad18 strain (AID 177); conditions: S. cerevisiae rad18 mutant growth inhibition, stronger effect = higher value
Procedure, shortened: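 Inhibition values reflect reduced yeast growth compared with vehicle-treated controls, using a strain engineered with a DNA damage repair defect.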

[17] = at 5.0 µM (retest, dose inferred, filed as 0.5)
[18] = at 50.0 µM (retest, dose inferred, filed as 5.0)

Measured: growth inhibition

CC(C)(C)c1nc2c(o1)C(=O)c1ccccc1C2=O
active: [1]; at 33.0 µM 89% | [1]; at 100.0 µM 98% | [2]; at 100.0 µM 95% | [3]; at 33.0 µM 87% | [3]; at 100.0 µM 97% | [4]; at 33.0 µM 75% | [4]; at 100.0 µM 95% | [5]; at 33.0 µM 90% | [5]; [18] 91% | [5]; at 50.0 µM 85.2% | [5]; at 100.0 µM 97% | [6]; [18] 77% | [6]; at 50.0 µM 94% | [6]; at 100.0 µM 94% | [7]; at 33.0 µM 79% | [7]; at 100.0 µM 98% | [8]; [18] 70% | [8]; at 50.0 µM 93.3% | [9]; at 100.0 µM 96% | [10]; at 50.0 µM 92.1% | [11]; at 33.0 µM 87% | [11]; [18] 90% | [11]; at 50.0 µM 93% | [11]; at 100.0 µM 97% | [12]; at 33.0 µM 72% | [12]; at 100.0 µM 94% | [13]; at 33.0 µM 81% | [13]; at 100.0 µM 96% | [14]; at 33.0 µM 88% | [14]; at 100.0 µM 95% | [15]; [18] 86% | [15]; at 50.0 µM 91.5% | [16]; at 33.0 µM 77% | [16]; at 100.0 µM 95%
inactive: [1]; at 1.2 µM -27% | [1]; at 3.7 µM -22% | [1]; at 11.0 µM 20% | [2]; at 1.2 µM -30% | [2]; at 3.7 µM -20% | [2]; at 11.0 µM -5% | [2]; at 33.0 µM 63% | [3]; at 1.2 µM -19% | [3]; at 3.7 µM -17% | [3]; at 11.0 µM -7% | [4]; at 1.2 µM -21% | [4]; at 3.7 µM -16% | [4]; at 11.0 µM 19% | [5]; at 1.2 µM -56% | [5]; at 3.7 µM -15% | [5]; [17] 23% | [5]; at 11.0 µM 32% | [6]; at 1.2 µM 11% | [6]; at 3.7 µM 15% | [6]; [17] 14% | [6]; at 11.0 µM 27% | [6]; at 33.0 µM 57% | [7]; at 1.2 µM -15% | [7]; at 3.7 µM -5% | [7]; at 11.0 µM 13% | [8]; [17] 32% | [9]; at 1.2 µM -3% | [9]; at 3.7 µM -8% | [9]; at 11.0 µM 6% | [9]; at 33.0 µM 65% | [10]; [17] 3% | [10]; [18] 42% | [11]; at 1.2 µM -3% | [11]; at 3.7 µM 12% | [11]; [17] 52% | [11]; at 11.0 µM 36% | [12]; at 1.2 µM -41% | [12]; at 3.7 µM -26% | [12]; at 11.0 µM 32% | [13]; at 1.2 µM -6% | [13]; at 3.7 µM -3% | [13]; at 11.0 µM 25% | [14]; at 1.2 µM 7% | [14]; at 3.7 µM -10% | [14]; at 11.0 µM 36% | [15]; [17] 21% | [16]; at 1.2 µM -25% | [16]; at 3.7 µM -14% | [16]; at 11.0 µM 4%

O=S(=O)(CCCl)c1ccccc1Cl
active: [1]; at 33.0 µM 93% | [1]; at 100.0 µM 99% | [2]; at 33.0 µM 94% | [2]; at 100.0 µM 98% | [3]; at 33.0 µM 79% | [3]; at 100.0 µM 84% | [4]; at 33.0 µM 96% | [4]; at 100.0 µM 98% | [5]; at 33.0 µM 94% | [5]; [18] 79% | [5]; at 50.0 µM 94.2% | [5]; at 100.0 µM 98% | [6]; at 33.0 µM 83% | [6]; [18] 79% | [6]; at 50.0 µM 91.8% | [6]; at 100.0 µM 98% | [7]; at 33.0 µM 91% | [7]; at 100.0 µM 99% | [8]; [18] 87% | [8]; at 50.0 µM 90.8% | [9]; at 100.0 µM 97% | [10]; at 50.0 µM 84.3% | [11]; at 33.0 µM 94% | [11]; [18] 80% | [11]; at 50.0 µM 90.7% | [11]; at 100.0 µM 98% | [12]; at 33.0 µM 98% | [12]; at 100.0 µM 99% | [13]; at 33.0 µM 90% | [13]; at 100.0 µM 97% | [14]; at 33.0 µM 95% | [14]; at 100.0 µM 99% | [15]; [18] 81% | [15]; at 50.0 µM 90.2% | [16]; at 11.0 µM 83% | [16]; at 33.0 µM 96% | [16]; at 100.0 µM 98%
inactive: [1]; at 1.2 µM -5% | [1]; at 3.7 µM 1% | [1]; at 11.0 µM 42% | [2]; at 1.2 µM 3% | [2]; at 3.7 µM 23% | [2]; at 11.0 µM 33% | [3]; at 1.2 µM -7% | [3]; at 3.7 µM 15% | [3]; at 11.0 µM 43% | [4]; at 1.2 µM 1% | [4]; at 3.7 µM 1% | [4]; at 11.0 µM 41% | [5]; at 1.2 µM -8% | [5]; at 3.7 µM -12% | [5]; [17] -119% | [5]; at 11.0 µM 65% | [6]; at 1.2 µM 2% | [6]; at 3.7 µM 8% | [6]; [17] -36% | [6]; at 11.0 µM 19% | [7]; at 1.2 µM -2% | [7]; at 3.7 µM 11% | [7]; at 11.0 µM 45% | [8]; [17] -42% | [9]; at 1.2 µM -5% | [9]; at 3.7 µM -2% | [9]; at 11.0 µM 3% | [9]; at 33.0 µM 68% | [10]; [17] -42% | [10]; [18] 25% | [11]; at 1.2 µM -1% | [11]; at 3.7 µM 6% | [11]; [17] -59% | [11]; at 11.0 µM 38% | [12]; at 1.2 µM 8% | [12]; at 3.7 µM 32% | [12]; at 11.0 µM 64% | [13]; at 1.2 µM -10% | [13]; at 3.7 µM -1% | [13]; at 11.0 µM 27% | [14]; at 1.2 µM -5% | [14]; at 3.7 µM 0% | [14]; at 11.0 µM 64% | [15]; [17] -115% | [16]; at 1.2 µM -1% | [16]; at 3.7 µM 13%
